Screening results from PubChem.
Cav32 inh = Cav3.2 calcium influx blockers – cell-based, Fluo-4 calcium fluorescence, FDSS, MLSMR library, primary screen. 100,000 compounds, 4% hits. B-score at 10 µM. Voltage-dependent T-type calcium channel subunit alpha-1H (Homo sapiens), O95180. Cav3.2-expressing cells; stronger effect = lower value;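 active means single-dose well whose peak fluorescence ratio is a statistical outlier from its plate by either plate-standardised score or position-corrected B-score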
CYP2C9 act = human CYP2C9 activators, primary screen, biochemical, luminescence; 96,000 compounds, 1.4% hits; recombinant CYP2C9, luciferin-H conversion; stronger effect = higher value; factor 1 = untreated enzyme, 0 = blocked; AID 1024, 2008; activation factor at 5 µM; Cytochrome P450 2C9 (Homo sapiens), P11712;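 active means activation factor of 2 or more for CYP2C9 at a 5 µM dose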
Pyk2 oligo antag = antagonists of Pyk2 self-association, primary screen, Q293 cells, FERM NanoBiT luminescence, HTS; 99,000 compounds, 0.83% hits; z-score (the deposit names both 25 µM and 10 µM); stronger effect = lower value;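 active means Z-score of -3 or lower, scaled per plate to the spread of control and sample wells; inactive means z-score above -3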;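 further: negative z-score means lost luminescence so less FERM oligomerization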
CYP2C19 inhib = blockers of cytochrome P450 2C19 activity – biochemical, luminescence, ADME assay, primary screen | CYP2C19 Supersomes, luciferin-H EGE luminescence, 30 min | inhibition, % at 5 µM | 96,000 compounds, 21% hits | AID 778, 2007;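 active means CYP2C19 inhibition above a set limit at 5 µM in the primary screen, cut at about 50% in these data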
CYP2C9 inhib = blockers of cytochrome P450 2C9 activity – biochemical, luminescence, ADME assay, primary screen. CYP2C9 Supersomes, luciferin-H conversion. AID 777, 2007. inhibition, % at 5 µM. P11712. 96,000 compounds, 20% hits;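 active means blocking of liver enzyme CYP2C9 beyond about 50% at 5 µM, limit read from the data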
CYP2C19 act = human CYP2C19 activators, primary screen, biochemical, luminescence; Cytochrome P450 2C19 (Homo sapiens), P33261; recombinant CYP2C19, luciferin-H EGE luminescence; stronger effect = higher value; 0 = fully inhibited enzyme, 1 = untreated enzyme; activation factor at 5 µM; 96,000 tested, under 10 active;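 active means activation factor of at least 2 at 5 µM in the primary screen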
Each line names hits and unclear results; the compound was inactive in the other large screens. Most compounds without a hit are left out; they make up all but 27% or so of the library.

O=C(Cc1ccccc1)Nc1cc(C(=O)c2ccccc2)ccc1N1CCOCC1	CYP2C19 inhib 69, CYP2C9 inhib 90
CCCCCn1c(=O)c(F)cn(Cc2ccc(OC)c([N+](=O)[O-])c2)c1=O	CYP2C9 inhib 52
CC(C)(C)N(Cc1ccccc1)C(=O)CSc1nc2ccccc2c(=O)[nH]1	CYP2C19 inhib 66, CYP2C9 inhib 82
CCOC(=O)C1CCCN(C(=O)C2CCN(S(=O)(=O)c3cccs3)CC2)C1 (stereo not drawn)	CYP2C19 inhib 75, CYP2C9 inhib 64
Cc1ccc(Oc2nn[nH]n2)cc1	CYP2C9 inhib 70
O=C(CCN1CCc2ccccc2C1)c1ccc2c(c1)OCCO2	none
O=C(NNC(=O)C1CCN(Cc2ccccc2)CC1)c1cccc(Cl)c1	none (no result: Cav32 inh)
O=C(Cc1ccccc1)Nc1ccc(N2CCOCC2)cc1N1CCOCC1	none (no result: Cav32 inh)
COc1cccc(-c2nc(-c3ccccn3)no2)c1OC	CYP2C19 inhib 90.5
C=C(C)COc1ccc(-c2nc(N)ncc2Oc2ccccc2OCC)c(O)c1	Pyk2 oligo antag -4.5, CYP2C19 inhib 80, CYP2C9 inhib 92
OC1(C2(O)CC(c3ccccc3)ON2)CCCCC1 (stereo not drawn)	CYP2C19 inhib 77.0
O=C(CSc1ncn(-c2ccccc2)n1)Nc1nc(-c2ccccc2)cs1	none (no result: CYP2C9 act, CYP2C19 inhib, CYP2C9 inhib, CYP2C19 act)
CCn1c(SCc2cccnc2)nnc1-c1c[nH]c2ccccc12	CYP2C19 inhib 89.2 (no result: Pyk2 oligo antag)
COc1ccc(C2=Nc3ccccc3OC2)cc1	CYP2C19 inhib 70, CYP2C9 inhib 58
COc1ccc(NC(=O)C2CCN(S(=O)(=O)c3ccc(C)cc3)CC2)cc1OC	none
COc1ccccc1C(=O)Nc1nc(-c2ccc3c(c2)OCCO3)cs1	none (no result: CYP2C9 act, Pyk2 oligo antag, CYP2C19 inhib, CYP2C9 inhib, CYP2C19 act)
Clc1cccc(Cl)c1CSc1cc2c(nn1)-c1ccccc1CC2	Cav32 inh -3.95
O=C(COC(=O)c1ccc[nH]c1=O)NC1CCCC1	none
CC(C)(C)C(=O)Nc1nc(C2CCCN2S(=O)(=O)c2ccc(Cl)cc2)cs1 (stereo not drawn)	Cav32 inh -3.99, CYP2C19 inhib 100.3, CYP2C9 inhib 100.2
Cc1ccc(-n2c(SCC(=O)OC(C)C)nnc2-c2ccccn2)cc1	CYP2C19 inhib 51
COc1ccccc1-c1nnc2n1N=C(C(C)(C)C)CS2	CYP2C19 inhib 79.4
COc1ccc(NC(=O)CSc2nnc(Cc3ccccc3)o2)c(OC)c1	CYP2C19 inhib 71
Cc1ccc2cc(C)c3nnc(SCC(=O)Nc4nc5c(s4)CCCC5)n3c2c1	CYP2C19 inhib 57.1, CYP2C9 inhib 61.4 (no result: Pyk2 oligo antag)
C=CCN1C(=O)CN=C1NCc1ccccc1	none
c1ccc(Cc2nnc(-c3ccccc3)o2)cc1	Cav32 inh -5.5, CYP2C19 inhib 52
C=CCNc1cc(C(F)(F)F)nc(-c2ccccn2)n1	none
Cc1cc2oc(=O)cc(CN3CCC(C)CC3)c2cc1Cl	Cav32 inh -9.86, CYP2C19 inhib 85.2
CCC(C)n1c(SCC(=O)NC(=O)Nc2ccc3c(c2)OCCO3)nc2ccccc2c1=O (stereo not drawn)	CYP2C9 inhib 90
COc1ccc(S(=O)(=O)N(CCc2ccccc2)CC(=O)O)cc1OC	none
Cc1cc2c(c(C)nn2-c2ccccc2)c(=O)o1	CYP2C19 inhib 56.1
Cc1cc2c(cc1C)CSC(c1ccc3ccccc3c1O)SC2	CYP2C19 inhib 53, CYP2C9 inhib 92
CCOC(=O)C1=C(C)N=C2SC(C(=O)OC)=CC(=O)N2C1c1ccc(F)cc1 (stereo not drawn)	CYP2C19 inhib 50
O=C(CSc1ccc2nnc(-c3ccccc3)n2n1)NCc1ccc2c(c1)OCO2	none (no result: Cav32 inh, Pyk2 oligo antag)
CCOC(=O)c1c(CC(C)C)csc1NC(=O)C(C)C	none
COc1ccc(-c2nnc(SCC(=O)NC(=O)NCc3ccccc3)o2)cc1	none
Cc1ccc(Cl)cc1N1CCN(C(CC(C)C)c2nnnn2CC2CCCO2)CC1 (stereo not drawn)	none
c1ccc(-n2ncc3c(NCc4cccnc4)ncnc32)cc1	CYP2C9 inhib 69
C=CCn1c(SCC(=O)NC(C)(C)C)nnc1-c1ccccc1O	none
CCN(C(=O)c1cc(Cl)ccc1OC)c1ccccc1	CYP2C19 inhib 72
CN(Cc1ccccc1)C(=O)CN(Cc1ccccc1)S(C)(=O)=O	none (no result: CYP2C9 act, CYP2C19 inhib, CYP2C9 inhib, CYP2C19 act)
Cc1cc(C)n(-c2ccc(C(=O)OCc3nnc(-c4ccccc4)o3)cc2)n1	none
Cc1occc1C(=O)N1CCN(C(=O)C2CCCO2)CC1 (stereo not drawn)	none
Nc1c(-c2ccccc2)cnn1-c1ccc(C(=O)O)cc1	none
Cc1cc(C(=O)N2CCN(c3ncccn3)CC2)c2cc(F)ccc2n1	none
Cc1cccc(-c2nsc(SCC(=O)NCc3ccco3)n2)c1	Cav32 inh -3.9, CYP2C9 inhib 68
COc1ccc(OC(=O)c2cnn(-c3ccccc3)c2C)cc1	none
CC(=O)N1CCN(S(=O)(=O)c2cccc(C(=O)NC3CCCc4ccccc43)c2)CC1 (stereo not drawn)	none
O=C(N/C=C\c1ccccc1)NCc1ccc(Cl)cc1Cl	none
O=C(Nc1ccccc1N1CCOCC1)c1ccccc1NS(=O)(=O)c1ccc(F)cc1	CYP2C19 inhib 58.2, CYP2C9 inhib 77.8 (no result: Cav32 inh)
O=C(OCn1ncc(Br)c(Br)c1=O)c1ccc(F)cc1	CYP2C19 inhib 88.7
CCOC(=O)c1c(NC(=O)c2ccccc2Br)sc2c1CCc1ccccc1-2	none
Cn1c(=O)oc2cc(S(=O)(=O)N3CCOCC3)ccc21	none
CC1(C)CC(=O)C(CC2=C(O)CC(C)(C)CC2=O)C(=O)C1	CYP2C19 inhib 51
CCOC(=O)CNc1c(-c2ccc(OC)cc2)nc2ccc(Cl)cn12	none (no result: CYP2C9 act, CYP2C19 inhib, CYP2C9 inhib, CYP2C19 act)
COc1ccc(OCC(=O)N2CCN(c3cccc(C(F)(F)F)c3)CC2)cc1	Cav32 inh -6.9
CC(C)CNC(=O)c1ccc(Cl)c(Cl)c1	none
Nc1scc2c(C(=O)N/N=C/c3ccc(Cl)cc3)nn(-c3ccccc3)c(=O)c12	CYP2C9 inhib 54
CC#CCC(CC#CC)c1nc2ccccc2c(=O)n1N	none (no result: Cav32 inh, CYP2C9 act, CYP2C19 inhib, CYP2C9 inhib, CYP2C19 act)
